# HT1080-NT tox: kills 2HG-producing HT-1080-NT fibrosarcoma cells; Potency, µM (doses to about 46.1 µM), usual class: cytotoxic; HT-1080-NT fibrosarcoma viability, CellTiter-Glo ATP luminescence, 48 h; hit rate 1.6% among 360,000;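 note: NT is the 2HG producing partner of a matched IDH1 knockdown line; nearly all actives have a fitted effect of over 55% in size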
#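 A 48-hour cytotoxicity screen used HT-1080-NT cells plated 2 hours before compound delivery. ATP-based CellTiter-Glo luminescence measured viability, normalized to DMSO and no-cell controls.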
# KB-3-1 cytotox: KB-3-1 parental cell cytotoxicity | KB-3-1 viability, CellTiter-Glo ATP luminescence, 72 h | Potency, µM (highest dose often 46.1 µM), most hits filed as cytotoxic | hit rate 1.4% among 400,000 | AID 1347075; note: nearly all actives have a fitted effect of over 60% in size
#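 KB-3-1 cells, DMEM (no phenol red) + 10% FBS; compound by pin transfer, 72 h, 37 °C. Readout: CellTiter-Glo luminescence after 10 min. Data normalized, curve-fitted.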
# TDP1 cell noCPT: qHTS for Inhibitors of human tyrosyl-DNA phosphodiesterase 1 (TDP1): qHTS in cells in absence of CPT; DT40 Tdp1-/- hTDP1 cells, no CPT, ATP luminescence, 48 h; Potency, µM (titrated, usually from 46.2 µM), usual class: inhibitors; hit rate 15% among 420,000; AID 686978, 2013; note: nearly all actives have a fitted effect of over 55% in size
#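 Luminescent ATP content (CellTiter-Glo) served as the growth readout. Knockout chicken DT40 cells expressing human TDP1 were exposed to compounds without camptothecin for a minimum 48 hr at 37 °C.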
# KB-V1 cytotox: KB-V1 MDR subline cytotoxicity; KB-V1 MDR cells viability, CellTiter-Glo, 72 h; Potency, µM (highest dose often 46.1 µM), hits mostly cytotoxic; hit rate 3.4% among 400,000; note: nearly all actives have a fitted effect of over 60% in size
#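 In this primary screen, KB-V1 cells overexpressing P-gp are incubated with library compounds (lowest to highest concentration) for 72 h at 37 degrees C before a luminescent ATP viability read.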
# DT40 TDP1 CPT: growth inhibition of DT40 Tdp1-/-;hTDP1 cells with camptothecin (screen for TDP1 inhibitors); chicken DT40 Tdp1-/-;hTDP1 cells + 20 nM CPT, ATP luminescence, 48 h; Potency, µM (doses to about 46.2 µM), actives largely listed as inhibitors; hit rate 12% among 420,000; AID 686979; note: nearly all actives have a fitted effect of over 55% in size
#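 Chicken DT40 Tdp1-/- cells complemented with human TDP1, 400 cells/well, exposed to compounds plus 20 nM camptothecin for at least 48 h at 37 C; viability read as ATP content by CellTiter-Glo luminescence.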
# HT1080 IDH1KD tx: toxicity to HT-1080 IDH1 knockdown cells (counter line); HT-1080 IDH1 knockdown viability, ATP luminescence, 48 h; Potency, µM (top dose mostly 46.1 µM), hits mostly cytotoxic; hit rate 2% among 360,000
#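 Cytotoxicity counter-line: IDH1KD HT-1080, 48 h, CellTiter-Glo. Curves classed by r2, magnitude and activity.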
# Numbers stand for hits; – = inactive; ? = inconclusive; · = not tested or not shown; [ ] = dose if it differs, or a comment. The list is not random: actives were taken first. Their share in the collection is about 19%. Calls come from the whole dose curve; as a rule, active = well fitted curve in the direction sought with a large enough effect; inconclusive = small, poorly fitted or top-dose-only effect, or another doubt; inactive = no such curve, though single readings can be large; an effect the other way counts as inactive or inconclusive.
SMILES,HT1080-NT tox,KB-3-1 cytotox,TDP1 cell noCPT,KB-V1 cytotox,DT40 TDP1 CPT,HT1080 IDH1KD tx
C=CCN1C(=O)C(CC(=O)O)S/C1=N/N=C/c1ccc(N(CC)CC)cc1 (centres undefined),–,?,?,–,–,–
COc1cccc(-c2nn(-c3ccccc3)cc2CN(C)Cc2c(C)nc3ccccn23)c1,?,–,?,–,?,?
CCOc1cc(CNn2cn[nH]c2=S)cc(Cl)c1OCc1ccccc1F,–,–,15µM,16µM,?,–
CC(C)N(Cc1ccccc1)C(=O)COC(=O)C1CCN(c2ccc(C(F)(F)F)cn2)CC1,–,–,18µM,?,16µM,–
COc1ccccc1-c1cc(C(F)(F)F)n2ncc(S(=O)(=O)c3ccccc3)c2n1,–,–,?,–,?,–
Cc1ccc(OCCC(=O)N(Cc2ccccc2)c2c(N)n(Cc3ccccc3)c(=O)[nH]c2=O)cc1,–,–,21µM,?,?,–
Cc1ccc(-c2nn(-c3ccc(F)cc3)cc2C(=O)NCC2CCCO2)cc1 (centres undefined),–,–,?,?,?,–
COc1cc(Br)c(CC(=O)NO)cc1OC,–,·,–,·,–,–
O=[N+]([O-])c1ccc(N2CCOCC2)cc1NCc1ccccc1,–,–,?,–,?,–
Fc1cc(Br)ccc1Nc1c2c(nc3nc(-c4cccs4)nn13)CCCC2,·,?,18.4µM,–,20.6µM,·
COc1ccc(CN(C)C(=O)c2ccc(NC(=O)CC3SC(N4CCCCC4)=NC3=O)cc2)c(OC)c1 (centres undefined),–,–,?,?,?,–
CCc1nc2ccc(C(=O)NCCOc3ccc(OC)cc3)cn2c1N(C=O)Cc1ccc(OC)cc1,–,–,?,–,23µM,–
Cc1cc(C)n(CC(=O)N/N=C/c2cccs2)n1,?,–,–,–,–,–
Cn1cnc(Sc2ncnc3nc[nH]c23)c1[N+](=O)[O-],?,?,–,?,–,18µM
Cc1csc(=O)n1CCC(=O)OCC(=O)Nc1ccc(C(N)=O)cc1,–,–,–,–,–,–
COc1ccc(-c2csc(NC(=O)C3CCN(c4ncnc5sc(C)c(C)c45)CC3)n2)cc1OC,5.8µM,?,2.6µM,–,2.9µM,?
Cc1ccc2ccccc2c1C(O)c1ncc(-c2ccccc2)[nH]1 (centres undefined),–,–,?,–,?,–
Cc1ccc(Cc2nc3ccccc3nc2SCC(=O)NCCc2ccccc2)cc1,·,–,?,–,?,·
O=C1CSC2(CCN(CCCN3c4ccccc4Sc4ccc(Cl)cc43)CC2)N1,·,·,9.4µM,·,24µM,·
CC(O)(c1cccc(F)c1)c1nc(-c2cc(F)cc(F)c2)cs1 (centres undefined),?,–,?,–,2.91µM,?
CN(C)CCCC(C)(O)C(Cc1ccccc1)c1ccccc1 (centres undefined),–,–,20.6µM,–,?,–
CC(C)C(N)c1csc(NC(=O)Nc2cccc(Cl)c2)n1 (centres undefined),23µM,–,21µM,–,?,?
CCCCCc1cc(=O)oc2c(C(CCN(CC)CC)c3ccc(OC)cc3)c(OC)cc(OC)c12 (centres undefined),?,?,?,?,14.6µM,–
COc1ccc2c(c1)c(CC(=O)Nc1nnc(C3CC3)s1)c(C)n2C(=O)c1ccc(Cl)cc1,23.1µM,?,8.2µM,?,14.6µM,?
CC(C)=CCC12Oc3cc(O)ccc3C1(O)Oc1cc3c(c(O)c1C2=O)C=CC(C)(C)O3 (centres undefined),–,–,?,–,26µM,–
Cc1ccc(C(=O)N/C(=C\c2cccs2)C(=O)NC2CCCCC2)cc1,–,–,–,18µM,?,–
CCOC(=O)c1c[nH]c2c(Cl)c(Cl)ccc2c1=O,–,–,?,–,?,–

# Screening data: PubChem BioAssay, National Center for Advancing Translational Sciences (NCATS)
